From PubChem BioAssay AID652126 (The Scripps Research Institute Molecular Screening Center, 2013)
Out of some 370,000 compounds screened, about 3,700 (1%) were called active.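 The calls were made as follows: active = activation above the mean over all tested compounds plus 3 SD (cut at about 0.9% in these data); inactive = the rest.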 What follows is part of a selection rich in actives, with near analogues and random picks from the rest.

What follows are compounds tested on Nuclear hormone receptor DAF-12 (Strongyloides stercoralis) (assay: S. stercoralis DAF-12 nuclear receptor activators, primary screen, cell-based, luminescence, HEK293, GRIP1 co-expression, lit1-tk-luc (AID 652126;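 also: 0% = DMSO-only wells and 100% = 3 µM delta7-dafachronic acid wells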)). Conditions: HEK293 ssDAF-12/GRIP1 lit1-tk-luc reporter, at 6.8 µM, active compounds read high, % of 3 µM dafachronic acid response.

activation, inactive:
O=C1CC[C@@]23CCCN2C(=O)CCC[C@H]3[C@H]1Cc1ccccc1 -1.31%, COc1ccccc1C(=O)NCCC(=O)NC1=NCCS1 -0.76%, CC(=O)OCCN1CCCC12CCC(c1ccccc1)CC2 (stereo not drawn) -0.84%, CN1C(=O)c2cc(NS(C)(=O)=O)ccc2OC[C@@H]2O[C@@H](CC(=O)NCc3ccc(-c4ccccc4)cc3)CC[C@H]21 -1.43%, Cc1ccc(NC(=O)Cc2cccc(F)c2)c(S(=O)(=O)N2CCOCC2)c1 -0.55%, COc1ccc(-n2c(COc3ccccc3)nnc2SCC(=O)Nc2ccc3c(c2)OCO3)cc1 -1.47%, CC(=O)c1ccc(NC(=O)c2cc(-c3cccs3)on2)cc1 -0.86%, O=C1NC(Nc2nc3ccccc3s2)(C(F)(F)F)C(=O)N1C1CCCCC1 (stereo not drawn) -1.03%, O=C(Nc1ccc2ccccc2c1)Nc1ccc2snnc2c1 -0.89%, CCN(CCCNC(=O)C1CCN(S(=O)(=O)c2cnc[nH]2)CC1)c1ccccc1 -1.52%, O=C(CCn1nnc2ccccc2c1=O)N[C@@H](Cc1c[nH]c2ccccc12)C(=O)O -1.08%, Cc1c(C)c(C)c(S(=O)(=O)NCCc2ccccn2)c(C)c1C 0.14%, Cc1ccc(C(=O)N/N=C/c2sc(=O)n(Cc3cccc(C(=O)O)c3)c2Cl)cc1 0.05%, CN(CCc1ccccc1)C(=O)Cn1nc(-c2ccccc2)ccc1=O -0.4%, O=C(CSc1nc2ccccc2s1)N=Nc1c(O)[nH]c2ccccc12 -1.23%, COCCNS(=O)(=O)c1cc(Br)ccc1OC -1.56%, COC(=O)[C@]12C[C@H](CC(=O)NCCc3ccccc3OC)C(=O)N(Cc3ccco3)C1=C[C@H](C(C)C)O[C@@H]2C1CC1 -1.3%, Cc1cc(OC(=O)c2ccccc2Cl)ccc1N1C(=O)CCC1=O -1.58%, COc1ccccc1CNC(=O)C1CCN(c2nc3ccccc3o2)CC1 -1.15%, COc1cccc(CSc2nnc(-c3cccnc3)n2Cc2ccccc2)c1 -1.73%, Cc1cccc(N2CCN(C(=O)C3CCN(S(=O)(=O)c4cnc[nH]4)CC3)CC2)c1C -0.57%, CCCS(=O)(=O)Nc1c(C(=O)O)[nH]c2ccccc12 0.51%, COC(=O)Cc1cc(=O)oc2c(C)c(O)ccc12 -1%, COc1ccc(/C=C(/NC(=O)c2ccco2)C(=O)Nc2ccc(C(C)=O)cc2)cc1 -1.1%, CCc1ccccc1NC(=O)CSc1nnc(-c2cccs2)o1 -1.52%, C[C@H](C(=O)N(C)c1ccccc1)[C@@H](O)c1ccc2ccccc2c1 -0.52%, Brc1ccc2nc(-c3ccccc3)c(Cc3ccccc3)n2c1 -0.45%, OC(COc1ccc2ccccc2c1)Cn1cncn1 (stereo not drawn) -0.42%, CCCC1CCC2(CCCN2CCOC(=O)NCc2ccccc2)CC1 (stereo not drawn) -2.14%, Cc1cc(NC(=O)CSCC(=O)NC(C)c2ccccc2)no1 (stereo not drawn) -1.09%, COC(=O)CCc1sc(Nc2ccc(Br)cc2)nc1-c1ccc(OC)cc1 -1.64%, Cc1ccccc1CN1CCCCC(NC(=O)c2cccc(C#N)c2)C1=O (stereo not drawn) -1.04%, CC(C)CSc1nnc(-c2cccnc2)n1Cc1ccccc1 -1.35%, O=C(NC1CCC1)c1ccc(C#CC2CC2)cn1 0.89%, Cc1ccc(S(=O)(=O)N2[C@@H](c3ccccc3F)C(C(=O)O)=CC[C@H]2c2ccc(Cl)cc2)cc1 -1.05%, O=C(O)C1C2C=CC(O2)C1C(=O)Nc1ccccn1 (stereo not drawn) -1.12%, COc1ccc(-c2csc(C(O)c3cccc(Cl)c3)n2)cn1 (stereo not drawn) -1.06%, CCOc1ccc(-n2c(SCC(=O)Nc3cc(C)c(NC(=O)c4ccccc4)cc3OC)nnc2-c2cccs2)cc1 -1.35%, Cc1ccnc(-n2sc3ccccc3c2=O)n1 0.16%, CN[C@H]1C[C@H]2c3cc(N4CCOCC4)ccc3CCN2C[C@H]1[C@H](C)O -1.27%, COc1ccc(N2CCN(CCNS(=O)(=O)c3ccc(C(C)(C)C)cc3)CC2)cc1 -0.72%, NC(c1csc(NC(=O)Nc2cccc(C(F)(F)F)c2)n1)C1CCCCC1 (stereo not drawn) -0.46%, Fc1ccc(-c2nnc(CSc3nnc(-c4ccc5c(c4)OCO5)o3)o2)cc1 -1.18%, Fc1ccc2cnc(-c3ccccc3)cc2c1 0.89%, CC(C)(C)c1ccc(CSc2nnc(-c3cccs3)o2)cc1 -0.67%, Cc1ccc(NC(=O)N2CCC(O)(c3cccnc3)CC2)cc1 -1.43%, O=C(c1ccncc1)N1CC[C@H]2[C@H](CCCN2Cc2ccc(F)cc2)C1 -0.89%, COc1ccc(C)cc1S(=O)(=O)NC1CCCCC1 -0.84%, CCN(CC)C(=O)CC[C@@H]1CC[C@]2(CCCN(S(=O)(=O)C3CCCCC3)C2)O1 -1.11%, Cc1ccc(NC(=O)Nc2cc(C)nn2-c2ccccc2)cc1 -0.89%, NCC(=O)c1cccc2ccc[n+]([O-])c12 -0.72%, C=C(C)C1CC23C(=O)C4(C(=O)c5ccccc5)C[C@@]5(C)CCC(CC2C1(C)C)(C4=O)C35OC (stereo partly drawn) -1.03%, CNC(=O)COc1ccc(S(=O)(=O)Nc2ccccc2)cc1 -0.41%, CCOC(=O)c1nc(-c2ccc3c(c2)OCO3)[nH]c1C -1.3%, O=C(NCC1COc2ccccc2O1)c1ccc(NC(=O)c2cc(F)ccc2F)cc1 (stereo not drawn) -0.55%, CC1=NN(/C(=N\c2nnc(C)s2)Nc2ccccc2)[C@H](c2ccc(C)cc2)S1 -1.96%, O=C(NCc1cccs1)C1CCN(S(=O)(=O)c2ccccc2[N+](=O)[O-])CC1 -1.16%, O=S(=O)(c1ccc(OCC(O)CN2CCN(c3ccccc3Cl)CC2)cc1)N1CCOCC1 (stereo not drawn) -1.31%, COc1ccccc1C(=O)CSc1nnc(-c2ccccn2)n1-c1ccccc1 -1.43%, C=CCN1C(=O)[C@H](CC(=O)N2CCN(C(=O)OCC)CC2)[C@@]2(C(=O)OCC)CCCC=C12 -0.45%, CCOc1ccc(Oc2c(Cl)cnn(-c3ccc(C)cc3)c2=O)cc1 -1.17%, COCCCNC(=O)C[C@H]1C[C@@]2(C(=O)OC)C(=C[C@H](C(C)(C)C)O[C@@H]2C)N(Cc2ccc(Cl)cc2Cl)C1=O -0.31%, COC(=O)C12C=C3CC(c4ccccc4)=C3C(=O)N1Cc1[nH]c3ccccc3c1C2 (stereo not drawn) -1.07%, CN(C)[C@H]1CCN(c2cccc3c2S(=O)(=O)N2CC[C@H](C2)O3)C1 -0.74%, CC(C)c1cccc(-c2csc(C(O)c3ccccc3)n2)c1 (stereo not drawn) -1.41%, N#C/C(=C/c1ccc(Cl)cc1)NC(=O)c1ccccc1 -1.06%, N#Cc1ccc(OC[C@@H](O)CN2CCC(C(O)(c3ccccc3)c3ccccc3)CC2)c(F)c1 -1.58%, COC(=O)[C@@]12CCCCC=C1N(CCc1ccc(Cl)cc1)C(=O)[C@H]2CC(=O)NCc1ccc(OC)c(OC)c1 -1.91%, CCC(C)(C)NC(=O)CN(C(=O)CCC(=O)Nc1cc(C)ccn1)c1ccc2c(c1)OCCO2 -1.73%, COc1ccc(Cn2cc(COC(=O)N(C)Cc3ccccc3)nn2)cc1 -1.12%, O=C(Nc1ccc(Br)cc1)OCCN1C(=O)CCC12CCC(c1ccccc1)CC2 (stereo not drawn) -0.35%

activation, active:
O=C(CN1CCCc2ccccc21)NCc1ccc(F)cc1 1.32%, CCOC(=O)CSc1nc(C)cc2c1C(=O)OC2 1.04%, O=C(Nc1ccc2sc3ccccc3c(=O)c2c1)c1ccccc1Cl 1.16%, Cn1c(=O)c(C(=O)Nc2ncccn2)c(O)c2ccccc21 2.21%, Cc1ccsc1/C=N/NC(=O)Cc1cc(=O)[nH][nH]1 1.42%, COc1cc2ccccc2cc1C(=O)Nc1ccccc1C 1.32%, COc1ccc(C(=O)Nc2sc(C)c(C)c2CN2CCOCC2)cc1 1.65%, Cc1cccc(C(=O)N2CCc3c([nH]c4ccccc34)C2CC(C)C)n1 (stereo not drawn) 1.53%, c1ccc(C2=Nc3cccc4cccc(c34)N2)cc1 1.19%, Brc1ccccc1C1N=C(c2ccccc2)NO1 (stereo not drawn) 1.18%, Cc1cc(OCc2cc(C(=O)NCc3cc(C(C)C)no3)no2)cc(C)c1Cl 1.55%, Cc1csc(NC(=O)Nc2ccccc2[N+](=O)[O-])n1 2.54%, CCOC(=O)c1cc2n(c1N)-c1ccccc1C2=O 1.03%, COc1ccc(NC(=O)c2ccc(OC)cc2)cc1 0.92%, CCS(=O)(=O)c1cc([N+](=O)[O-])c(Sc2ccccc2N)s1 0.94%, c1ccc(Nc2nc(-c3ccncc3)cs2)nc1 1.1%, c1cnc(N2CCN(c3ccc4ccccc4n3)CC2)nc1 1.77%
